# Reference: the supplement of paper PMC8728848
# The sample as a whole holds a higher share of the strongest signals than the screen did.
# Key:
# Assay in all cases: glycan array binding signal (z-score within array); higher = stronger binding
# Details in all cases: glycan notation: IUPAC condensed, linker removed
# GalNAc3S(b1-4)GlcNAc3S = molecular target: GalNAc3S(b1-4)GlcNAc3S
# In short: (§1)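 The Consortium for Functional Glycomics database supplied 3228 glycan arrays, of which those lacking an available protein sequence were dropped. The binding signal, a within-array Z-score, was averaged across arrays of the same protein sequence and across linkers. Negative scores can be read as non-binding.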
# GlcA(b1-6)Gal = molecular target: GlcA(b1-6)Gal
# In short: as §1
# [1] = molecular target: GlcNAc(a1-4)Gal(b1-4)GlcNAc(b1-3)Gal(b1-4)GlcNAc(b1-3)Gal(b1-4)GlcNAc
# In short: as §1
# [2] = molecular target: GlcNAc(b1-6)Gal(b1-4)GlcNAc
# In short: as §1
# GlcNAc(b1-6)GalNAc = molecular target: GlcNAc(b1-6)GalNAc
# In short: as §1
# Kdn(a2-3)Gal(b1-3)GlcNAc = molecular target: Kdn(a2-3)Gal(b1-3)GlcNAc
# In short: as §1
# Kdn(a2-3)Gal(b1-4)GlcNAc = molecular target: Kdn(a2-3)Gal(b1-4)GlcNAc
# In short: as §1
# [3] = molecular target: Man(a1-2)Man(a1-3)[Man(a1-2)Man(a1-6)]Man
# In short: as §1
# [4] = molecular target: Neu5Ac(a2-3)Gal(b1-4)GlcNAc(b1-3)Gal(b1-4)GlcNAc(b1-3)GalNAc
# In short: as §1
# [5] = molecular target: Neu5Ac(a2-3)Gal(b1-4)[Fuc(a1-3)]GlcNAc(b1-3)Gal
# In short: as §1
# [6] = molecular target: Neu5Ac(a2-3)Gal(b1-4)[Fuc(a1-3)]GlcNAc(b1-3)Gal(b1-4)GlcNAc
# In short: as §1
# [7] = molecular target: Neu5Ac(a2-3)Gal(b1-4)[Fuc(a1-3)]GlcNAc(b1-6)[Gal(b1-3)]GalNAc
# In short: as §1
# [8] = molecular target: Neu5Ac(a2-3)[GalNAc(b1-4)]Gal(b1-4)Glc
# In short: as §1
# [9] = molecular target: Neu5Ac(a2-6)Gal(b1-3)GlcNAc(b1-3)[Gal(b1-4)GlcNAc(b1-6)]Gal(b1-4)Glc
# In short: as §1
# [10] = molecular target: Neu5Ac(a2-6)Gal(b1-4)GlcNAc(b1-2)Man(a1-3)[Man(a1-6)]Man(b1-4)GlcNAc(b1-4)GlcNAc
# In short: as §1
# [11] = molecular target: Neu5Ac(a2-6)Gal(b1-4)GlcNAc(b1-3)[Neu5Ac(a2-6)Gal(b1-4)GlcNAc(b1-6)]GalNAc
# In short: as §1
# [12] = molecular target: Neu5Ac(a2-6)Gal(b1-4)GlcNAc(b1-6)[Gal(b1-3)GlcNAc(b1-3)]Gal(b1-4)Glc
# In short: as §1
# [13] = molecular target: Neu5Ac(a2-6)GalNAc(b1-4)GlcNAc
# In short: as §1
# Neu5Gc(a2-6)GalNAc = molecular target: Neu5Gc(a2-6)GalNAc
# In short: as §1
binder,measurement,setting,value
"Epa9 (Candida glabrata), CAGL0A01386g (protein) MGSSHHHHHHSSGLVPRGSHMDITPFAHYPRPEGCSSPPNAVSVGLHMDLYNYPYLYVKNPRTGFTNDTDSDADGETDGDSAGGIEGRAGQCWNPEYQDPNFPRYGYKKYGSFGSSDHVNGKISWDHNEFKEGCKPIMARLPTAYNYPAKITFSNFTMVLSGYFKPKSTGLYKFEIHADDFILFNFGSKNAFECCNREESIDNFGPYVAYAMWPNEADQELEVYLFEDSYYPIRLFYNNRDYHSKFMVGFYPPNTEEITYDFDGYLYMLDDTGNECKDSIRYKTVCDD",glycan array binding signal (z-score),GalNAc3S(b1-4)GlcNAc3S,-0.441
same,glycan array binding signal (z-score),GlcA(b1-6)Gal,-0.198
same,glycan array binding signal (z-score),[1],-0.462
same,glycan array binding signal (z-score),[2],0.361
same,glycan array binding signal (z-score),GlcNAc(b1-6)GalNAc,-0.467
same,glycan array binding signal (z-score),Kdn(a2-3)Gal(b1-3)GlcNAc,-0.454
same,glycan array binding signal (z-score),Kdn(a2-3)Gal(b1-4)GlcNAc,-0.394
same,glycan array binding signal (z-score),[3],-0.635
same,glycan array binding signal (z-score),[4],-0.387
same,glycan array binding signal (z-score),[5],-0.474
same,glycan array binding signal (z-score),[6],-0.253
same,glycan array binding signal (z-score),[7],-0.217
same,glycan array binding signal (z-score),[8],-0.447
same,glycan array binding signal (z-score),[9],0.392
same,glycan array binding signal (z-score),[10],-0.06
same,glycan array binding signal (z-score),[11],-0.357
same,glycan array binding signal (z-score),[12],-0.304
same,glycan array binding signal (z-score),[13],-0.519
same,glycan array binding signal (z-score),Neu5Gc(a2-6)GalNAc,-0.467
